Test results reported in PubChem BioAssay AID588441 (Southern Research Specialized Biocontainment Screening …, 2011).
Inconclusive results are not listed. Calls of active or inactive are those of the source. The rule behind the calls is not given here.

Assay: HepG2 cell cytotoxicity, cytotoxicity control, set 5 (AID 588441)
Conditions: series mostly up to 50 µM

| Compound | outcome |
| --- | --- |
| CCOC(=O)CSc1ncnc2c1cnn2-c1ccccc1 | inactive |
| CCC(C)NC(=O)CSc1nc2ccccc2c(=O)[nH]1 (stereo not drawn) | inactive |
| COC(=O)CSc1ncnc2c1cnn2-c1ccc(C)cc1C | inactive |
| O=C(NCCc1ccc(Cl)cc1)c1ccc(CNc2c(N3CCOCC3)c(=O)c2=O)cc1 | inactive |
| CC1CC(C)CN(C(=O)C2CCC(CNc3c(N4CCCCC4)c(=O)c3=O)CC2)C1 (stereo not drawn) | inactive |
| CCOC(=O)CSc1ncnc2c1cnn2-c1ccc(C)cc1C | inactive |
| COc1ccc(N2CCN(C(=O)c3ccc(CNc4c(N5CCOCC5)c(=O)c4=O)cc3)CC2)cc1 | inactive |
| CC(C)OC(=O)CSc1ncnc2c1cnn2-c1ccccc1 | inactive |
